Source: PubChem BioAssay (Tox21)
Values joined by “and” are separate entries in the source; they are usually repeats but may differ in a detail not shown here. Equal values may be shown once. Records with an inconclusive call do not appear. Active and inactive are the calls of the source. Unless noted, calls follow the shape of the dose curve; as a rule, active = well fitted curve in the direction sought with a large enough effect in the repeat runs; inconclusive = weak or mixed curves; inactive = no such curve, though single readings can be large; an effect the other way counts as inactive or inconclusive.

Experiments:
[1] = qHTS assay to identify aromatase inhibitors - cell viability counter screen (AID 743084);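 also: cells stimulated with testosterone during compound exposure; nearly all actives have a fitted effect of over 55% in size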
[2] = biological target: Aryl hydrocarbon receptor (Homo sapiens) (UniProt P35869); experiment: qHTS assay to identify small molecule that activate the aryl hydrocarbon receptor (AhR) signaling pathway (AID 743085); also: nearly all actives have a fitted effect of over 15% in size; also: potency is read from the fitted curve at half-maximal effect;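 as to activation: HG2L7.5c1 human HepG2 liver cells with stably integrated DRE-driven firefly reporter; series mostly up to about 70 µM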
How it was run: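 AhR agonist activity is inferred from enhanced light output of a DRE-controlled firefly luciferase reporter in HepG2 cells, measured with ONE-Glo following 24 h treatment at 37C.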

[3] = qHTS assay to identify small molecule that activate the aryl hydrocarbon receptor (AhR) signaling pathway - cell viability counter screen (AID 743086);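 also: HepG2 liver cells carrying the AhR DRE luciferase reporter; series mostly up to about 70 µM; nearly all actives have a fitted effect of over 45% in size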
How it was run: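 Cytotoxicity counter screen: CellTiter-Fluor signal (30 min, 37 C) in 4000 HepG2 cells/well carrying the DRE-luciferase reporter, following 24 h compound exposure at 37 C.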

[4] = biological target: Peroxisome proliferator-activated receptor gamma (Homo sapiens) (UniProt P37231); experiment: qHTS assay to identify small molecule agonists of the peroxisome proliferator-activated receptor gamma (PPARg) signaling pathway (AID 743094; active = well fitted activation curve with a large enough effect in the signal ratio in the repeat runs, not every such curve was filed as active; the % refers to the signal ratio)
How it was run: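 HEK293H PPARg-bla cells, 5 h settle at 37C/5% CO2; compound (DMSO) 17 h, 37C; B/G FRET substrate 1 h RT; fluorescence intensity read-out. qHTS format.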

[5] = qHTS assay to identify small molecule antagonists of the peroxisome proliferator-activated receptor gamma (PPARg) signaling pathway - cell viability counter screen (AID 743194); also: nearly all actives have a fitted effect of over 55% in size
How it was run: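 Viability was measured as CellTiter-Glo luminescence in GeneBLAzer PPARg UAS-bla HEK293H cells. These cells had been exposed 17 h at 37 C to compounds together with rosiglitazone at 50 nM final, with the beta-lactamase readout taken in the same wells.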

[6] = qHTS assay for small molecule agonists of the antioxidant response element (ARE) signaling pathway (AID 743202; active = well fitted activation curve with a large enough effect in the signal ratio in the repeat runs, not every such curve was filed as active; the % refers to the signal ratio; also: potency is read from the fitted curve at half-maximal effect)
How it was run: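 Beta-lactamase reporter activity, read as fluorescence intensity, reflects ARE/Nrf2 pathway induction in HepG2 cells after 16 h compound exposure at 37 C; substrate loading was 2 h at room temperature.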

[7] = qHTS assay for small molecule agonists of the antioxidant response element (ARE) signaling pathway - cell viability counter screen (AID 743203; calls by dose curve; also: nearly all actives have a fitted effect of over 55% in size)
How it was run: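 Luminescence read-out (CellTiter-Glo, 30 min at room temperature) measured cell viability in the same wells as the ARE beta-lactamase reporter. HepG2 ARE-bla cells were treated with compounds for 16 hrs at 37C/5% CO2.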

[8] = qHTS assay for small molecule activators of the heat shock response signaling pathway - cell viability counter screen (AID 743209); also: nearly all actives have a fitted effect of over 50% in size
How it was run: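 HSE-bla HeLa; 1500 cells/well; overnight 37 C, 5% CO2; compound 5 h 37 C; LiveBLAzer B/G substrate 2.5 h RT; CellTiter-Glo 30 min RT; luminescence.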

[9] = qHTS assay to identify small molecule agonists of the peroxisome proliferator-activated receptor delta (PPARd) signaling pathway - cell viability counter screen (AID 743211); also: nearly all actives have a fitted effect of over 55% in size
How it was run: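 qHTS cell viability: PPARd-bla HEK293H; 17 h cpd, 37C; CellTiter-Glo, luminescence at 30 min RT.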

[10] = biological target: Peroxisome proliferator-activated receptor delta (Homo sapiens) (UniProt Q03181); experiment: qHTS assay to identify small molecule agonists of the peroxisome proliferator-activated receptor delta (PPARd) signaling pathway (AID 743212; calls by dose curve)
How it was run: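 Steps: seed PPARd-bla HEK293H cells; incubate 5 h, 37 C, 5% CO2; add compounds in DMSO; incubate, 37 C; add LiveBLAzer B/G FRET substrate; hold 2 h at room temperature; measure fluorescence.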

[11] = qHTS assay to identify small molecule antagonists of the peroxisome proliferator-activated receptor delta (PPARd) signaling pathway - cell viability counter screen (AID 743213); also: nearly all actives have a fitted effect of over 50% in size
How it was run: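 PPARd-bla HEK293H cells (3000/well) got compound plus 300 nM L165041 agonist for 17 h at 37 C. Viability in the same wells came from CellTiter-Glo luminescence after 30 min at room temperature.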

[12] = biological target: Peroxisome proliferator-activated receptor delta (Homo sapiens) (UniProt Q03181); experiment: qHTS assay to identify small molecule antagonists of the peroxisome proliferator-activated receptor delta (PPARd) signaling pathway (AID 743215; active = well fitted inhibition curve with a large enough effect in the signal ratio in the repeat runs, not every such curve was filed as active; the % refers to the signal ratio;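 also: cells stimulated with agonist L165041 at 300 nM final during compound exposure; series mostly up to about 62 µM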)
How it was run: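 HEK293H GeneBLAzer PPARd UAS-bla reporter cells; cpd + L165041 300 nM final, 17 h 37 C; LiveBLAzer B/G FRET substrate 2 h RT; fluorescence intensity read-out. Antagonist mode.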

[13] = qHTS assay to identify small molecule agonists of the farnesoid-X-receptor (FXR) signaling pathway - cell viability counter screen (AID 743218); also: nearly all actives have a fitted effect of over 45% in size
How it was run: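 Luminescence from CellTiter-Glo, read after 30 min at RT, reports viability of GeneBLAzer FXR-UAS-bla HEK 293T cells treated 16 h with compounds in the wells used for the beta-lactamase reporter.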

[14] = qHTS assay to identify small molecule antagonists of the farnesoid-X-receptor (FXR) signaling pathway - cell viability counter screen (AID 743221; active = well fitted cell-killing curve with a large enough effect in the repeat runs, not every such curve was filed as active; also: nearly all actives have a fitted effect of over 50% in size)
How it was run: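 After a 5 h settling period, FXR-bla HEK 293T cells receive compound and chenodeoxycholic acid (50 uM final) and incubate 16 h at 37 C; CellTiter-Glo luminescence, read after 30 min at room temperature, reports cell viability.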

[15] = biological target: Vitamin D3 receptor (Homo sapiens) (UniProt P11473); experiment: qHTS assay to identify small molecule agonists of the vitamin D receptor (VDR) signaling pathway (AID 743222; calls by dose curve)
How it was run: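 Beta-lactamase reporter readout (LiveBLAzer B/G FRET, 2 h RT) in VDR-bla cells after 16 h compound treatment at 37C, 5% CO2; cells pre-incubated 4 h before pin transfer of DMSO solutions.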

[16] = biological target: Vitamin D3 receptor (Homo sapiens) (UniProt P11473); experiment: qHTS assay to identify small molecule antagonists of the vitamin D receptor (VDR) signaling pathway (AID 743223; active = well fitted inhibition curve with a large enough effect in the signal ratio in the repeat runs, not every such curve was filed as active; the % refers to the signal ratio)
How it was run: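 Reporter line VDR-bla; stimulus 1alpha,25-(OH)2 vitamin D3, 3 nM final; compound co-addition, 16 h 37C/5% CO2; LiveBLAzer B/G substrate 2 h RT; fluorescence intensity.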

[17] = biological target: Peroxisome proliferator-activated receptor gamma (Homo sapiens) (UniProt P37231); experiment: qHTS assay to identify small molecule antagonists of the peroxisome proliferator-activated receptor gamma (PPARg) signaling pathway (AID 743191; calls by dose curve; also: series mostly up to about 63 µM; nearly all actives have a fitted effect of over 30% in size)
How it was run: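 Beta-lactamase reporter under UAS control in HEK293H PPARg-bla cells; compound treatment 17 h at 37C. Read-out: fluorescence intensity after 1 h room-temperature incubation with LiveBLAzer B/G FRET substrate.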

[18] = qHTS assay for small molecule activators of the heat shock response signaling pathway (AID 743210; active = well fitted activation curve with a large enough effect in the signal ratio in the repeat runs, with a control signal flat, not every such curve was filed as active; the % refers to the signal ratio;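 also: HeLa cells with beta-lactamase reporter driven by heat shock elements; series mostly up to about 63 µM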)
How it was run: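 Fluorescence from a cleaved B/G FRET substrate (2.5 h, room temp) reports HSE-driven beta-lactamase in HeLa cells treated 5 h at 37 C with DMSO-dissolved compounds.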

[19] = biological target: Bile acid receptor (Homo sapiens) (UniProt Q96RI1); experiment: qHTS assay to identify small molecule antagonists of the farnesoid-X-receptor (FXR) signaling pathway (AID 743217; active = well fitted inhibition curve with a large enough effect in the signal ratio in the repeat runs, not every such curve was filed as active; the % refers to the signal ratio)
How it was run: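 Read-out: beta-lactamase FRET fluorescence (LiveBLAzer B/G substrate, 2 h, room temperature) in GeneBLAzer FXR-UAS-bla HEK 293T cells. Compounds were co-dosed with 50 uM chenodeoxycholic acid (final) and incubated 16 h at 37 °C.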

[20] = biological target: Bile acid receptor (Homo sapiens) (UniProt Q96RI1); experiment: qHTS assay to identify small molecule agonists of the farnesoid-X-receptor (FXR) signaling pathway (AID 743220; active = well fitted activation curve with a large enough effect in the signal ratio in the repeat runs, not every such curve was filed as active; the % refers to the signal ratio)
How it was run: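 FXR-UAS-bla HEK 293T cells carrying a UAS-driven beta-lactamase reporter were plated for 5 h at 37C/5% CO2, then exposed to DMSO-dissolved Tox21 10K compounds for 16 h at 37C. A LiveBLAzer B/G FRET substrate was loaded for 2 h at room temperature before fluorescence reading.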

Measured: Potency

Chain of Bile acid receptor (Homo sapiens) (Q96RI1 whole entry, looked up): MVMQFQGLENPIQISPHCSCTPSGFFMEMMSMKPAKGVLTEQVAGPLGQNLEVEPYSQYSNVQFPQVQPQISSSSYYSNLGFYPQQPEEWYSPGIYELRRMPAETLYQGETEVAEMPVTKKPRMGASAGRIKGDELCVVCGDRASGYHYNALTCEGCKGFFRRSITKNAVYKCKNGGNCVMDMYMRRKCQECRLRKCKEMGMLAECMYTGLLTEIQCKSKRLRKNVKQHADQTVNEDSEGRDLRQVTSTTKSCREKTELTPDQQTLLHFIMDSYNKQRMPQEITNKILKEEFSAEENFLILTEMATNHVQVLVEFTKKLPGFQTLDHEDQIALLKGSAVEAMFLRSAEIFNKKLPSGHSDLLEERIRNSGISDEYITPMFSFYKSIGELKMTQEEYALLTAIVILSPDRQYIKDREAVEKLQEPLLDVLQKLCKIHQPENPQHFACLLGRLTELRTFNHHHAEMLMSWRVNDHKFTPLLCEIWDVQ
Chain of Vitamin D3 receptor (Homo sapiens) (P11473 whole entry, looked up): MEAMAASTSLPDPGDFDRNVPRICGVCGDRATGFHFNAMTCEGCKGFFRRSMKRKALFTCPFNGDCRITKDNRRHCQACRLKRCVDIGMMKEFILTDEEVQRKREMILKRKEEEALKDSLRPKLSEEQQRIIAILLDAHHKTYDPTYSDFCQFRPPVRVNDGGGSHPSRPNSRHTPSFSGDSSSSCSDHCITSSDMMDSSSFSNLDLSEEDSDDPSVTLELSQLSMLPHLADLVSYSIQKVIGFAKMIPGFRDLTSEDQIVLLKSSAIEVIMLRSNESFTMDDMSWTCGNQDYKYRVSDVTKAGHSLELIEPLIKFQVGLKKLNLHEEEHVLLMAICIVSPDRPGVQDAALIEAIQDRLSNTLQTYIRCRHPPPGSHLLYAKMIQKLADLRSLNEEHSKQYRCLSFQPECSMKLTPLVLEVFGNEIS
Chain of Peroxisome proliferator-activated receptor delta (Homo sapiens) (Q03181 whole entry, looked up): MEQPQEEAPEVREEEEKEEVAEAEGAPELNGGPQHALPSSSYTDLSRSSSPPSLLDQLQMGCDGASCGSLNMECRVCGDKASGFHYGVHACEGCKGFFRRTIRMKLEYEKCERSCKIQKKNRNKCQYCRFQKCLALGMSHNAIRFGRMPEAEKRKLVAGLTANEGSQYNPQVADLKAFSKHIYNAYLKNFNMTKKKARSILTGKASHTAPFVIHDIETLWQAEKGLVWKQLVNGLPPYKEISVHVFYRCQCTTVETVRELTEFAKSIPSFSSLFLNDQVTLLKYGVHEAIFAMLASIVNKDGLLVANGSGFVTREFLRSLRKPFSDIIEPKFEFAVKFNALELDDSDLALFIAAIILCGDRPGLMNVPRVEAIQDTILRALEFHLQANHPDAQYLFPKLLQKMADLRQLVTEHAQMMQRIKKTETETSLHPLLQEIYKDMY
Chain of Peroxisome proliferator-activated receptor gamma (Homo sapiens) (P37231 whole entry, looked up): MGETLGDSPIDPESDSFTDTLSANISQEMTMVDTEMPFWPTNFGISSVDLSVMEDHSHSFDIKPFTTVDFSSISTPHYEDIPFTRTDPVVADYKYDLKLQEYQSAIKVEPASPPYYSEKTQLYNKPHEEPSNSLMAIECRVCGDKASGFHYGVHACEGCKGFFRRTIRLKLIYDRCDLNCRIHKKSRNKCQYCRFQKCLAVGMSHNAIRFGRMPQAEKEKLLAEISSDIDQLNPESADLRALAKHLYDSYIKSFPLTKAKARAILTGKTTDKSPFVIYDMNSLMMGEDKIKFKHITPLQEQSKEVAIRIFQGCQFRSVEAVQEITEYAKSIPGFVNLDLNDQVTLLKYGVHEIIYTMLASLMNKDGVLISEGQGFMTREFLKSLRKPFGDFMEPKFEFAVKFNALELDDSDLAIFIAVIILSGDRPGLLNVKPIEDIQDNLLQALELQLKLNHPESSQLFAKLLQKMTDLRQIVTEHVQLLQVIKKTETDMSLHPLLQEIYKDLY
Chain of Aryl hydrocarbon receptor (Homo sapiens) (P35869 whole entry, looked up): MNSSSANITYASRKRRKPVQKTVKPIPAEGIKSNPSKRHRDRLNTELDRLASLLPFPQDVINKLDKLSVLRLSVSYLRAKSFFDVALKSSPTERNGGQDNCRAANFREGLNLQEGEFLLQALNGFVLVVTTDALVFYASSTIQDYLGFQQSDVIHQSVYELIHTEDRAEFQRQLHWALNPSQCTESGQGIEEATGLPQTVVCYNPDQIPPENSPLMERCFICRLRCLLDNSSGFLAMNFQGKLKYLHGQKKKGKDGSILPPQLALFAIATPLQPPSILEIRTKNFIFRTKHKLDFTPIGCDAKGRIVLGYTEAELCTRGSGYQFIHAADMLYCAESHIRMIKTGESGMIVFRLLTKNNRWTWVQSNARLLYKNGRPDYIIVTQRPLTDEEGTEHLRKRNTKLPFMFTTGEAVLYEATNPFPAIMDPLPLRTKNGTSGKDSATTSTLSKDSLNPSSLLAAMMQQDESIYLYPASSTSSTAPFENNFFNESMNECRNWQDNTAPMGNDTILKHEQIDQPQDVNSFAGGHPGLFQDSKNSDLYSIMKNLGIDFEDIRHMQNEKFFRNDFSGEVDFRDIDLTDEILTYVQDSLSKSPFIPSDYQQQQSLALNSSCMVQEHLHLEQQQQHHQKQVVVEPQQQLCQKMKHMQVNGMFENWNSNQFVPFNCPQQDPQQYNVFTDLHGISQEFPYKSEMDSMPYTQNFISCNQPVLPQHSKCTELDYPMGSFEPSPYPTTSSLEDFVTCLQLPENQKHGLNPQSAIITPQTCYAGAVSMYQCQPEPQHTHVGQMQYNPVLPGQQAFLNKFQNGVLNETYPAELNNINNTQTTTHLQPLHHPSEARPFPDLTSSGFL

CCCCCCCCCCC(CO)CCCCCCCC (stereo not given)
not listed: [17] | [18] | [19] | [20]
inactive: all other assays above

CCCCCCCCCCCCCO
not listed: [14] | [19] | [20]
inactive: all other assays above

CC(C)(Oc1ccc(Cl)cc1)C(=O)O
not listed: [17] | [19] | [20]
inactive: all other assays above

CC1(C)OC(=O)NC1=O
not listed: [17]
inactive: all other assays above

Nc1cc(Cl)c(N)c(Cl)c1
active: [2] 27.1 µM and 21.7 µM | [6] 27.3 µM
not listed: [16] | [18]
inactive: all other assays above

O=C(O)CCCC(=O)O
not listed: [15] | [16] | [17] | [19] | [20]
inactive: all other assays above

COC(=O)C(C)Oc1ccc(Oc2ncc(C(F)(F)F)cc2Cl)cc1 (stereo not given)
not listed: [6] | [18] | [19] | [20]
inactive: all other assays above

Cc1ccc(S(=O)(=O)NCl)cc1
not listed: [15] | [16] | [18] | [19] | [20]
inactive: all other assays above

Cc1ccc(/C(=C\CN2CCCC2)c2ccccn2)cc1
not listed: [6] | [11] | [18] | [19] | [20]
inactive: all other assays above

Cc1ccc([N+](=O)[O-])c(C)c1
not listed: [17]
inactive: all other assays above

C=CCNCC=C
not listed: [10] | [12]
inactive: all other assays above

CCCCCC1C(=O)CCC1CC(=O)OC (stereo not given)
not listed: [17] | [18] | [19] | [20]
inactive: all other assays above

CCC(Cc1c(I)cc(I)c(N)c1I)C(=O)O (stereo not given)
active: [6] 23.6 µM
not listed: [10] | [16] | [17]
inactive: all other assays above

COc1ccc(C(=O)c2ccccc2O)c(O)c1
not listed: [15] | [16] | [17] | [19] | [20]
inactive: all other assays above

CC(=O)Oc1c(C)c(C)c2c(c1C)CC[C@@](C)(CCC[C@H](C)CCC[C@H](C)CCCC(C)C)O2
not listed: [12] | [17] | [19] | [20]
inactive: all other assays above

Nc1cc([N+](=O)[O-])ccc1C(=O)O
active: [2] 21.7 µM
not listed: [14] | [17] | [19] | [20]
inactive: all other assays above
